NPR1 antag = human Npr1 receptor antagonism | Potency, µM (top dose mostly 46.3 µM), inactives show at the highest dose activity change, negative = inhibition, actives largely listed as inhibitors | AID 1347048 | P16066 | 1.6% of 76,000 active | HEK293 hNpr1 GloSensor cGMP, ANP-stimulated luminescence; calls by dose curve; also: nearly all actives have a fitted effect of over 60% in size
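HEK293 cells stably expressing human Npr1 and cGMP GloSensor pGS-40F, loaded 2 h with 2% GloSensor reagent, given compound 30 min at room temperature. Luminescence read before and 20 min after 0.1 nM hNppA.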
HEK293 viab = cell viability loss counter-screen | AID 1671193 | 0.12% of 150,000 active | Potency, µM (top dose mostly 57.1 µM), for inactives: top-dose activity change, negative = cytotoxicity, usual class: cytotoxic | HEK-293-SNCA-luc viability, GF-AFC fluorescence, 24 h;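 also: 0% = DMSO-treated cells and -100% = medium-only wells without cells; nearly all actives have a fitted effect of over 30% in size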
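Cytotoxicity counterscreen: after 24 h compound treatment of genome-edited SNCA-luciferase HEK-293 cells, live-cell protease substrate GF-AFC read by fluorescence after 30 min; activity scaled between DMSO (0%) and medium-only (-100%), curves Hill-fitted.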
SNCA expr inhib = reduces expression of the alpha-synuclein gene. HEK-293 SNCA-luciferase knock-in, luminescence, 24 h. Potency, µM (doses to about 57.2 µM), for inactives: top-dose activity change, negative = inhibition, actives largely listed as inhibitors. 0.17% of 140,000 active. AID 1671194;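 also: plate controls were DMSO cells for no effect and cell-free wells for full effect; nearly all actives have a fitted effect of over 45% in size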
NIH3T3 tox = NIH 3T3 cell cytotoxicity. NIH 3T3 viability, CellTiter-Glo ATP luminescence, 48-72 h. Potency, µM (series often up to 96.7 µM), inactives show at the top dose activity change, negative = cytotoxicity, actives largely listed as inhibitors. 4.3% of 94,000 active; also: nearly all actives have a fitted effect of over 55% in size
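ATP-dependent luminescence (CellTiter-Glo) served as the viability signal for NIH 3T3 cells treated with compound for 48 or 72 hr at 37 °C.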
HEK293 tox = kills HEK 293 cells; HEK 293 viability, ATP luminescence (CellTiter-Glo), 48-72 h; Potency, µM (series often up to 115 µM), for inactives: at the top dose activity change, negative = cytotoxicity, hits mostly inhibitors; 6.6% of 94,000 active; AID 1345083; also: nearly all actives have a fitted effect of over 60% in size
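Pintool-delivered compounds were incubated with HEK 293 cells (250 cells/well) at 37 degree Celsius for 48 or 72 hr. ATP-dependent luminescence (CellTiter-Glo) then reported remaining viable cells.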
Luciferase inh = inhibitors of firefly (Photinus pyralis) luciferase; P08659; purified P. pyralis luciferase, luminescence, biochemical; Potency, µM (titrated, usually from 115 µM), usual class: inhibitors; 2.5% of 76,000 active; also: nearly all actives have a fitted effect of over 65% in size
Target sequence (P08659 whole entry, looked up): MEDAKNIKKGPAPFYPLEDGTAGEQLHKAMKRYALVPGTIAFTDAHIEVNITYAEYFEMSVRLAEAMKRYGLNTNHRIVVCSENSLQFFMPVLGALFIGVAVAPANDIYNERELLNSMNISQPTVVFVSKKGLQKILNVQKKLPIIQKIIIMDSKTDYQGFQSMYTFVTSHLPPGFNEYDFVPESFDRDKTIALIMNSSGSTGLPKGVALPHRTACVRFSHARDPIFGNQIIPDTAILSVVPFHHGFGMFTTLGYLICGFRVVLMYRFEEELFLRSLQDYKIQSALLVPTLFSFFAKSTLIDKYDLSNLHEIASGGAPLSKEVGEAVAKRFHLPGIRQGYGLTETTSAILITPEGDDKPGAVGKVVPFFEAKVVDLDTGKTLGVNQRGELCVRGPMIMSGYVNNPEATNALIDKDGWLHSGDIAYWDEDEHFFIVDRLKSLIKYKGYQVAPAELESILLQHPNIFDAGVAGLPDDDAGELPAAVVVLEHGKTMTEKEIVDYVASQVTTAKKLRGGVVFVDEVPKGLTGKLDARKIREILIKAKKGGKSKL
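Luminescence read by CCD imaging after purified firefly luciferase (10nM final) was added to substrate buffer holding 10uM D-luciferin and 10uM ATP, pH 7.5, pre-dosed with compound.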
Starred values were filed as active, the others as inactive; i = inactive; ? = inconclusive; nt = not tested or not shown; ! = not active in a repeat; [ ] = remark or other dose. Only some compounds are listed: those with a hit (about 7.4% of all), similar ones and a draw of the others. Unless noted, calls follow the shape of the dose curve; as a rule, active = well fitted curve in the direction sought with a large enough effect; inconclusive = small, poorly fitted or top-dose-only effect, or another doubt; inactive = no such curve, though single readings can be large; an effect the other way counts as inactive or inconclusive. Unless noted, % is scaled to controls: 0 for no effect and ±100 for the full control effect; potency is read from the fitted curve at half-maximal effect.

SMILES | NPR1 antag | HEK293 viab | SNCA expr inhib | NIH3T3 tox | HEK293 tox | Luciferase inh
Cc1ccccc1CC(=O)N1CCCN(c2cc(-c3ccc(Cl)cc3)[nH]n2)CC1 | 0% | -24% | -29% | ? | ? | i
Cc1ccc(S(=O)(=O)N(C)C2CCCc3ccccc32)cc1 (stereo not given) | -9%[70.6 µM] | -11%[87.6 µM] | -9%[87.6 µM] | ? | 89µM* | i
NC(=O)Cc1c[nH]c2ncc(-c3cccc(C(F)(F)F)c3)cc12 | -27%[70.6 µM] | 4%[87.6 µM] | -10%[87.6 µM] | 32µM* | ? | i
COc1ccc(CN2CCCC3(C2)C(=NC2CCCCC2)NC(=O)N3c2cc(F)cc(F)c2)cc1 (stereo not given) | nt | ? | ? | ? | 45µM* | nt
Cc1ccc(C2Cn3nnc(C(=O)N4CCC(C(=O)NCc5cccc(Cl)c5)CC4)c3CO2)cc1 (stereo not given) | -7% | -6% | 53% | -22% | -16% | 22µM*
O=C(C1CCN(c2nccc(Nc3ccccc3Cl)n2)CC1)N1CCC(c2ccccc2)CC1 | nt | -8% | ? | 40µM* | 32µM* | nt
COc1ccc2cc1Nc1ccc(cc1)C[C@H](NCC1CC1)C(=O)N(C)[C@@H](C(=O)NCc1ccccc1)C2 | -14% | -6% | -21% | -11% | ? | i
COc1ccc(NC(=O)Nc2ccc(C)n(CC(=O)Nc3ccc(C)c(C)c3)c2=O)cc1 | -15% | 1% | 63% | -28% | ? | 0.71µM*
CN(C)c1ccc(C(=O)NC2CCCN(c3cc(-c4ccc(F)cc4)[nH]n3)C2)cc1 (stereo not given) | -10% | -26% | 10% | ? | 35µM* | ?
COc1cccc(-c2cc(C3CCN(S(=O)(=O)c4ccc(F)cc4F)CC3)[nH]n2)c1 | ? | -21% | ? | ? | 25µM* | i
F[C@@H]1CN(C2CCC2)C[C@@H]1OCc1nc2ccccc2o1 | -8%[70.6 µM] | -1%[87.6 µM] | 50%[87.6 µM] | -18%[174 µM] | -24%[230 µM] | 79µM*
Cc1ccc(C(=O)NC2CCCN(c3cc(-c4ccc(Cl)cc4)[nH]n3)C2)cn1 (stereo not given) | -4% | -24% | 1% | ? | 28µM* | ?
Cn1ccc(NC(=O)C2(C)CCc3cnc(Nc4ccccc4)nc32)n1 (stereo not given) | -5%[70.6 µM] | -18%[87.6 µM] | -15%[87.6 µM] | ? | 100µM* | i
COc1ccc(Nc2ccnc(N3CCN(C(=O)c4ccccc4F)CC3)n2)cc1 | nt | -10% | -11% | 35µM* | ? | nt
COc1ccccc1CCC(=O)N1CCCN(c2cc(-c3ccc(Cl)cc3)[nH]n2)CC1 | -26% | 2% | -24% | 35µM* | ? | i
CCn1cc(S(=O)(=O)N2CC3(CCCCC3)CC2COc2ccc(OC)cc2)cn1 (stereo not given) | nt | -20% | ? | ? | 32µM* | nt
Cc1nn(-c2ccc(F)cc2)c(C)c1[C@@H]1C=C[C@@H](NCc2ccc(C(C)C)cc2)C1 | ? | ? | ? | 10µM* | 11µM* | i
COc1ccc(Nc2nccc3c(=O)cc(N4CCOCC4)oc23)cn1 | 9%[70.6 µM] | ? | ? | 89µM* | -32%[172 µM] | i
CC(C)(C)C(=O)NC1CCN(C(=O)c2ccc(-c3ncccc3C#N)cc2)CC1 | nt | 0%[12.5 µM] | -7% | ? | -28% | nt
Cc1nnc(CN2CCOc3c(O)cc(-c4ccccc4C)cc3C2)s1 | -1% | -20% | 0% | ? | ? | i
O=[S+]([O-])(NC1CCCN(c2ccnc3ccnn23)C1)c1cccs1 (stereo not given) | nt | 9%[87.6 µM] | 13%[87.6 µM] | ? | ? | nt
CCOc1ccc(NC(=O)Cn2c(Nc3cc(C)cc(C)c3)nc(C)cc2=O)cc1 | -27% | -15% | -9% | 32µM* | ? | i
CCOc1ccccc1NC(=O)CCc1c(C)nc2cc(-c3ccccc3)nn2c1C | nt | 8% | -17% | nt | nt | nt
COc1cccc(CN2CC(O)CN(S(=O)(=O)c3ccc(F)cc3)CC2=O)c1OC (stereo not given) | nt | nt | nt | ? | -19% | nt
O=C(NCc1cccc(C(F)(F)F)c1)C1CCN(c2ccnc3ccnn23)CC1 | nt | 0% | 6% | ? | 35µM* | nt
SMILES | NPR1 antag | HEK293 viab | SNCA expr inhib | NIH3T3 tox | HEK293 tox | Luciferase inh
c1ccc(CN2CC[C@H](c3nc4ccccc4o3)C2)nc1 | -7%[70.6 µM] | -10%[87.6 µM] | 84%[87.6 µM] | ? | -13%[230 µM] | i
CCOC(=O)CN1C(=O)CN(C(=O)Cc2ccccc2)CCC(OC)c2ccccc21 (stereo not given) | nt | nt | nt | ? | 2% | nt
Cc1nc(-c2ccccc2)n(CC(=O)Nc2cccc(C#N)c2)c(=O)c1CCO | -21% | -16% | 8% | ? | 40µM* | i
Cc1ccc(CN2C(=O)NC3(CCCN(C(=O)c4ccc(F)c(Cl)c4)C3)C2=O)cc1 (stereo not given) | -4% | 4% | -13% | ? | ? | i
Cc1ccccc1C(=O)N1CCN(c2ccc3nnc(C4CC4)n3n2)CC1 | nt | nt | nt | -14% | -8% | nt
COc1cccc(-c2nnnn2[C@H]2CO[C@H]3[C@@H]2OC[C@@H]3NC(=O)c2ccc(N(C)C)cc2)c1 | 16µM* | 2% | 44% | ? | ? | ?
O=C1NCc2ccccc2CC12CCN(Cc1ccc(-c3ccccc3)cc1)CC2 | nt | -12% | ? | 25µM* | 32µM* | nt
O=C(c1ccc(F)cc1)N1CCCC(C(=O)N2CCC(N3CCOC3=O)CC2)C1 (stereo not given) | nt | 3% | 32% | 1% | i | nt
Cc1ccc(-c2cccc(CN3CCCC3C(=O)NC3CCCC3)c2)cc1Cl (stereo not given) | nt | nt | nt | ? | 35µM* | nt
CCn1ncc(NC(=O)Cn2ncc3cc(-c4ccc(F)cc4F)ccc32)n1 | 13µM* | -16% | -2% | ? | -64% | ?
C#CCNC(=O)c1nc(-c2ccccc2)c2ccccn12 | 1%[70.6 µM] | -2%[87.6 µM] | -2%[87.6 µM] | ? | ? | i
C=C1[C@H](n2cnc3c(=O)[nH]c(N)nc32)C[C@H](O)[C@H]1CO | nt | -15% | -18% | nt | nt | nt
Cc1ccccc1CN1Cc2nc(-c3ccccc3)ccc2OCC1=O | -6%[70.6 µM] | -20%[87.6 µM] | -25%[87.6 µM] | ? | 89µM* | i
CC(C)C[C@@H]1N[C@H](C(=O)N2CCOCC2)Cc2cn(Cc3cccnc3)c3cccc1c23 | -12%[70.6 µM] | -4%[87.6 µM] | -24%[87.6 µM] | -15%[138 µM] | -26%[172 µM] | i
CC1(C(=O)NCC2CC2)CCc2cnc(Nc3ccccc3)nc21 (stereo not given) | -2%[70.6 µM] | -24%[87.6 µM] | ? | ? | 100µM* | i
O=C(Nc1ccc(OC(F)(F)F)cc1)N1CC[C@H]2COC(=O)N2c2cc(F)ccc2C1 | -1% | 11% | 0% | -22% | -26% | i
